Screens as filed in PubChem.
PfHsp90 set2 – inhibits growth of yeast expressing Plasmodium falciparum Hsp90; AID 504621; actives 0.32% (n = 310,000); S. cerevisiae expressing PfHsp90, BacTiter-Glo ATP, 48 h; yeast lacking PDR1 and PDR3 efflux regulators; inhibition, % at 9.4 µM;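 active = every replicate shows inhibition above about 80%, whatever the replicate mean, limit read from the data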
tim23-1 inh – growth inhibitors of tim23-1 mutant yeast; S. cerevisiae tim23-1 growth, BacTiter-Glo luminescence, 24 h; inhibition, % at 20 µM; actives 1.3% (n = 330,000); AID 463212;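 active = growth inhibition of the mutant yeast at or above 50%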;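 also: temperature-sensitive mutant grown at 25 °C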
tim10-1 inh – inhibits growth of tim10-1 mutant yeast; inhibition, % at 20 µM; AID 463190; actives 2.2% (n = 330,000); S. cerevisiae tim10-1 ts strain growth, BacTiter-Glo, 24 h;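 active = inhibition of at least 40%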;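 also: mutant grown at 25 °C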
TIM10 inh – inhibits growth of TIM10 yeast strain | inhibition, % at 10 µM | S. cerevisiae TIM10 strain growth, BacTiter-Glo luminescence, 24 h | actives 1.4% (n = 330,000);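 active = inhibition of 40% or more at the single tested concentration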;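 also: wild-type TIM10 isogenic control strain grown at permissive 25 °C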
NALP3 yeast inh – blocks the NALP3 inflammasome reconstituted in yeast | inhibition, % at 10 µM | AID 2825 | Yeast reconstituted NLRP3/ASC/caspase-1, beta-gal luminescence, 24 h | actives 0.39% (n = 330,000);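 active = inhibition of 50% or more; inactive = inhibition below 50%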
tim10-1 conf – tim10-1 yeast growth inhibition, confirmed | S. cerevisiae tim10-1 ts strain growth, BacTiter-Glo, 24 h | shares compounds with tim10-1 inh | inhibition, % at 20 µM | actives 56% (n = 7,400) | AID 463213;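 active = inhibition of yeast growth at or above a set limit in either of two repeat tests at 20 µM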;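 also: tim10-1 mutant grown at permissive 25 °C to find synthetic lethal compounds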
tim10 confirm – TIM10 yeast growth inhibition, confirmed; actives 63% (n = 4,600); S. cerevisiae tim10 strain growth, BacTiter-Glo luminescence, 24 h; AID 463215; shares compounds with TIM10 inh; inhibition, % at 10 µM;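 active = inhibition of yeast growth at or above a set limit in either of two replicates at 10 µM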; also: this counterscreen used the strain with wild-type TIM10
tim23-1 confirm – tim23-1 yeast growth inhibition, confirmed | shares compounds with tim23-1 inh | S. cerevisiae tim23-1 growth, BacTiter-Glo luminescence, 24 h | inhibition, % at 20 µM | actives 83% (n = 4,400) | AID 463218;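 active = inhibition above about 39% in either of two replicate wells at 20 µM, limit read from the data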;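 also: temperature-sensitive tim23-1 mutant grown at 25 °C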
Numbers stand for hits; . = inactive; ? = inconclusive; / = no result shown. Rows were chosen to be rich in hits. Some 3.7% of all compounds tested hit in one or more screens of this group.

SMILES | PfHsp90 set2 | tim23-1 inh | tim10-1 inh | TIM10 inh | NALP3 yeast inh | tim10-1 conf | tim10 confirm | tim23-1 confirm
O=C(CSc1nc2nn(-c3ccccc3)c(=O)c-2c2n1CCCCC2)Nc1ccc(OC(F)F)cc1 | . | . | . | . | . | / | / | /
CC(C)(C)NC(=O)C(c1ccc(Cl)cc1)N(Cc1ccco1)C(=O)CCl (centres undefined) | . | 51.3 | 53.4 | . | . | 38.0 | / | 48.5
O=C(N/N=C/c1ccccc1)c1cccc2ccccc12 | . | . | . | . | . | / | / | /
NNC(=O)c1[nH]c2ccc(Cl)cc2c1-c1ccccc1 | . | 61 | 51 | . | . | 52 | / | 42
O=C(Nc1nc2ccccc2n1CCN1CCOCC1)c1ccccc1 | . | . | . | . | . | / | / | /
Cc1ccsc1C(=O)OCC(=O)N1CCc2ccccc2C1 | / | . | . | . | . | / | / | /
COc1ccc(-c2cc3nc(C)n(N)c(=O)c3s2)cc1 | ? | 69.3 | 64.8 | 58.2 | . | 66.2 | 47.9 | 68.2
O=C(COC(=O)c1cc(Cl)ccc1O)NCCC1=CCCCC1 | . | . | . | . | . | / | / | /
O=C1C2CC=CCC2C(=O)N1Cc1ccccc1 (centres undefined) | . | . | . | . | . | / | / | /
O=[N+]([O-])c1ccc(-c2csc(N3CCc4ccccc4C3)n2)cc1 | . | . | . | . | . | / | / | /
O=C(c1nnsc1S(=O)c1ccc(Cl)cc1)N1CCOCC1 (centres undefined) | . | 57 | 60 | . | . | 42 | / | 90
Cc1cc(C)c(C(=O)CC(=O)c2ccccc2Cl)c(O)c1 | . | 65 | 48 | . | . | 36 | / | 76
CC(=O)Nc1nc2nc(-c3ccccc3)cc(-c3ccccc3)n2n1 | . | . | . | . | . | / | / | /
COc1ccc(/C(C)=C(\C#N)C(=O)OC(C)C)cc1OC | . | . | . | . | . | / | / | /
CC(C)CNC(=S)NC(=O)c1csc([N+](=O)[O-])c1 | . | 63.1 | 41.9 | . | . | 32.0 | / | 64.3
Cc1nc2c(Br)cc(Br)cc2cc1O | . | 76 | 71 | 50 | . | 61 | 45 | 83
COc1cccc(C(=O)Oc2ccc3ccc(O)cc3c2)c1 | / | 57 | 43 | . | . | 38 | / | 54
O=C(NC(=S)Nc1ccc2c(c1)OCCO2)c1cccc(Br)c1 | . | 51.5 | 45.4 | 44.9 | . | . | . | 42.4
CC(=O)Cc1nsc(NC(=O)c2ccc(-c3ccc(Cl)cc3Cl)o2)n1 | . | 57 | 46 | . | . | 35 | / | 53
COC(=O)/C(N=Nc1cccc(C(F)(F)F)c1)=C(\C)O | . | . | . | . | . | / | / | /
CCCCN(C(=O)c1ccc(NC2CC2)c([N+](=O)[O-])c1)c1c(N)n(CC(C)C)c(=O)[nH]c1=O | . | . | . | . | . | / | / | /
CC1=CC(C)C2(COC(=O)Nc3ccccc3)COC(C)C1C2C (centres undefined) | . | . | . | . | . | / | / | /
CC(=O)NC(C)c1cc(Cl)c2cccnc2c1O (centres undefined) | . | 53.4 | 40.8 | . | . | . | / | .
COc1ccc(C(=O)O/N=C(\N)c2ccccc2)c(OC)c1 | . | 59.9 | 75.9 | 69.9 | . | 71.5 | 67.4 | 86.8
O=C(CN1C(=O)C2CC=CCC2C1=O)Nc1nc2ccccc2[nH]1 (centres undefined) | . | . | . | . | . | / | / | /
SMILES | PfHsp90 set2 | tim23-1 inh | tim10-1 inh | TIM10 inh | NALP3 yeast inh | tim10-1 conf | tim10 confirm | tim23-1 confirm
Cc1cccnc1Nc1nc(-c2ccc(O)cc2O)cs1 | . | 88.4 | 43.7 | . | . | . | / | 52.5
Cc1nc([N+](=O)[O-])c(SCC(N)=O)n1Cc1ccccc1 | . | . | . | . | . | / | / | /
COc1cc(CN2CCc3ccccc3C2)cc([N+](=O)[O-])c1O | . | . | . | . | . | / | / | /
CC(C)CNC(=S)NC(=O)c1ccc([N+](=O)[O-])cc1 | . | 52.7 | . | . | . | 32.1 | / | 42.5
Oc1c(Cl)cc(Cl)cc1C=Nc1cc(C(F)(F)F)ccc1N1CCc2ccccc2C1 | . | 58 | 60 | . | . | 36 | / | 59
CCn1c(SCC(=O)N(C(C)C)C(C)C)nnc1-c1cc2ccccc2cc1O | . | . | . | . | . | / | / | /
COc1ccc(S(=O)(=O)N2CCC(C(=O)N[C@@H](C)C(=O)NC3CC3)CC2)cc1 | . | . | . | . | . | / | / | /
CCCOc1ccc2c(c1)C(=NN=C(N)N)c1cc(OCCC)ccc1-2 | . | 62.2 | 76.3 | . | . | 38.5 | / | .
CN1c2ccccc2-c2nc3ccccc3n2C1c1ccncc1 (centres undefined) | . | . | . | . | . | / | / | /
O=[N+]([O-])c1cnc(Sc2ccncn2)s1 | 103.0 | 68.5 | 46.8 | 81.9 | . | 49.1 | 95.4 | 52.6
Cc1cccc(N(Cc2cc3ccccc3[nH]c2=O)S(=O)(=O)c2ccccc2)c1 | . | . | . | . | . | / | / | /
Clc1ccc(N=c2ssnc2Cl)cc1 | 103.8 | 63.3 | 54.2 | . | . | 65.6 | / | 88.3
Cn1c(-c2ccccc2)cc(=O)n1-c1ccccc1 | . | / | / | / | / | / | / | /
Cc1ccc(-c2cc(-c3ccccc3)no2)c(O)c1 | . | / | / | / | / | / | / | /
Cc1ccc(C)c(-c2nnc(NC(=O)CCS(=O)(=O)c3ccc(F)cc3)o2)c1 | . | . | . | . | . | / | / | /
c1ccc2c(CN3CCOCC3)c3ccccc3c(CN3CCOCC3)c2c1 | / | 84.3 | 53.4 | 61.0 | . | 52.3 | 49.6 | .
O=C1C(N2CCOCC2)=C(n2nnc3ccccc32)C(=O)c2ccccc21 | . | 83 | 64 | 78 | . | 60 | 69 | 89
CCOC(=O)N1CCN(S(=O)(=O)N2CCCC(C(=O)NCc3cccc(OC)c3)C2)CC1 (centres undefined) | . | . | . | . | . | / | / | /
Cc1cccc(/C(N)=N/OC(=O)C23CC4CC(CC(C4)C2)C3)c1 | . | 68 | 55 | 80 | . | 57 | . | 66
Nc1ccc(S(=O)(=O)Nc2cc(Cl)c(N)c(Cl)c2)cc1 | . | / | / | / | / | / | / | /
Cc1nc2ccc([N+](=O)[O-])cc2c(=O)n1Cc1ccccc1Br | . | . | . | . | . | / | / | /
CCC(C(=O)O/N=C(\N)c1cccc(C)c1)c1ccccc1 (centres undefined) | . | 61 | 63 | 54 | . | 53 | . | 55
CN(C)c1ccc(C(=O)N2CCN(C(=O)C3CCCO3)CC2)cc1 (centres undefined) | . | . | . | . | . | / | / | /
COc1cccc2sc(NN)nc12 | . | . | . | . | . | / | / | /
CC[C@]1(C(=O)OC)[C@H]2C(=O)N(C)C(=O)[C@H]2[C@H]2CN=C(SC)N21 | . | / | / | / | / | / | / | /
O=C(O)c1cc(-c2cccc([N+](=O)[O-])c2)n[nH]1 | . | . | . | . | . | / | / | /
O=C(CCSc1ccccc1Cl)Nc1cccc([N+](=O)[O-])c1 | . | 53.7 | 55.7 | 51.7 | . | 50.2 | . | 62.2
